Data on four compounds can be found in PubChem BioAssay.

The source made the active and inactive calls. Unless noted, how the calls were made is not given here.

The nature of assay [1]: compound effects on lung adenocarcinoma cell viability – A549, calcein-AM fluorescence, 48 h, basal, profiling panel (AID 1162). Further: test concentration not given here. Particulars: higher = more signal.
Assay [2] in a line: compound effects on differentiated 3T3-L1 adipocyte viability – cell-based, 3T3-L1 adipocytes, calcein-AM fluorescence, 48 h, basal, profiling panel (AID 1163). Further: test concentration not given here. The following applies: 3T3-L1 adipocytes viability, higher = more signal.
The nature of assay [3]: compound effects on hepatocellular carcinoma cell viability – HepG2, calcein-AM fluorescence, 48 h, basal, profiling panel (AID 1164). Further: test concentration not given here. The following applies: higher = more signal.
Assay [4] in a line: compound effects on multiple myeloma cell viability – MM1S, calcein-AM fluorescence, 48 h, basal, profiling panel (AID 1165).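 Further: viability of MM1S multiple myeloma cells under basal unstimulated conditions; test concentration not given here.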 Particulars: higher = more signal.
Assay [5] is described as follows: calcein-AM signal in unstimulated myeloma cells – cell-based, calcein-AM fluorescence, 48 h, PK04 Diversity Set, profiling panel (AID 1166).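 Further: cells grown under basal conditions without added stimulus; test concentration not given here.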 Particulars: RPMI8226 myeloma viability, higher = more signal.
Assay [6] can be described thus: JC-1 mitochondrial signal, unstimulated HepG2 cells – cell-based, JC-1 fluorescence, 24 h, 100 nL compound, profiling panel (AID 1167). Further: test concentration not given here. Particulars: HepG2 mitochondrial potential, higher = more signal.
Assay [7] is described as follows: JC-1 mitochondrial signal, unstimulated adipocytes – cell-based, JC-1 fluorescence, 3T3-L1 adipocytes, 24 h, 100 nL compound, profiling panel (AID 1168). Further: test concentration not given here. Particulars: JC-1 mitochondrial fluorescence, higher = more signal, called active from +8 up or from −8 down.
The nature of assay [8]: JC-1 mitochondrial signal, unstimulated myeloma cells – cell-based, JC-1 fluorescence, RPMI8226, 24 h, 100 nL compound, profiling panel (AID 1169). Further: test concentration not given here. The following applies: JC-1 mitochondrial potential fluorescence, higher = more signal.
Assay [9] can be described thus: JC-1 mitochondrial signal, unstimulated MM1S myeloma – cell-based, JC-1 fluorescence, 24 h, 100 nL compound, profiling panel (AID 1170). Further: test concentration not given here. Particulars: MM1S mitochondrial potential, higher = more signal.
Assay [10] in a line: resazurin metabolic signal in A549 cells – cell-based, resazurin fluorescence, 24 h, PK04 Diversity Set, profiling panel (AID 1171). Further: test concentration not given here. The following applies: A549 viability, higher = more signal, called active from +8 up or from −8 down. (Resazurin is reduced to fluorescent resorufin, in cell work by metabolically active cells.)
Assay [11] is described as follows: resazurin metabolic signal in HepG2 cells – cell-based, resazurin fluorescence, 24 h, PK04 Diversity Set, profiling panel (AID 1172). Further: test concentration not given here. The following applies: HepG2 viability, higher = more signal.
Assay [12] is described as follows: budding yeast growth changes without added modifier – OD600, strain BY4716, 24 h, basal condition, primary screen (AID 1173). Particulars: S. cerevisiae BY4716 growth, OD600, 24 h; higher = more signal, called active from +8 up or from −8 down.
Assay [13] in a line: viability profiling in MM1S myeloma cells – cell-based, resazurin fluorescence, basal, 24 h, PK04 Diversity Set, profiling panel (AID 1174). Further: test concentration not given here. The following applies: higher = more signal, called active from +8 up or from −8 down.
The target of assay [14] is Dihydroorotate dehydrogenase (quinone), mitochondrial (Plasmodium falciparum (isolate 3D7)) (UniProt Q08210). As to the kind of experiment: inhibition of P. falciparum DHODH – biochemical, C-terminal His tag, absorbance 600 nm, primary screen (AID 1175).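 Further: recombinant parasite enzyme with a five histidine tag at its C terminus; test concentration not given here.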 The following applies: PfDHODH enzyme, DCIP absorbance 600 nm; higher = more signal, called active from +8 up or from −8 down.
Dihydroorotate dehydrogenase (quinone), mitochondrial (Plasmodium falciparum (isolate 3D7)), sequence (Q08210 whole entry, looked up): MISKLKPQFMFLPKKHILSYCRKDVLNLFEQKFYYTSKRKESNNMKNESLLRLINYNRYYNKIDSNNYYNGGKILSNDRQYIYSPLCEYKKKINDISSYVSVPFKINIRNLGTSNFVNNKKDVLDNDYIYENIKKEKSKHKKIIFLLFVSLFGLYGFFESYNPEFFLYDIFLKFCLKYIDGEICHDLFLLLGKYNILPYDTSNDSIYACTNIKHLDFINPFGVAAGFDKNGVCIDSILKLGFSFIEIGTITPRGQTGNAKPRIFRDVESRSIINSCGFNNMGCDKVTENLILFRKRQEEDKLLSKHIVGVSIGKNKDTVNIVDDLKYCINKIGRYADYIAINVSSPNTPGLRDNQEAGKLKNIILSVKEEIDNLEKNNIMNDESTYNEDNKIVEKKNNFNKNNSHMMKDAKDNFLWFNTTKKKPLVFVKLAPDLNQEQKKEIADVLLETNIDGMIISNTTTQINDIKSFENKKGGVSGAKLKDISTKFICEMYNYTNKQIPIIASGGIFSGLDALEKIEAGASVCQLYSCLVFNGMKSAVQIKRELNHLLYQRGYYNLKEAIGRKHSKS

Assay [15] can be described thus: inhibition of PAO1 biofilm formation – strain PAO1, LB-PBS medium, absorbance 600 nm, primary screen (AID 1176). Further: test concentration not given here. Particulars: P. aeruginosa PAO1 growth/biofilm, A600, 12 h; higher = more signal.
Assay [16] in a line: growth modulation of vineyard yeast isolate – strain RM11-1a, OD600, basal, 24 h, primary screen (AID 1177).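 Further: cultures grown under basal conditions with no added stressor; test concentration not given here.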 Particulars: S. cerevisiae RM11-1a growth, OD600, 24 h; higher = more signal, called active from +8 up or from −8 down.
Assay [17] can be described thus: growth of efflux-deficient E. coli DRC39 – strain DRC39, OD650, 24 h, E. coli filamentation inducers, primary screen (AID 1178).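 Further: growth measured as culture turbidity by optical density at 650 nm; test concentration not given here.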 Particulars: E. coli DRC39 acrAB, higher = more signal, called active from +8 up or from −8 down.
Assay [18] can be described thus: growth of efflux-deficient E. coli DRC39 – strain DRC39, OD650, 48 h, E. coli filamentation inducers, primary screen (AID 1179).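 Further: screen aims at cell division blockers that make cells filament.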 Particulars: E. coli DRC39 delta-acrAB growth, higher = more signal, called active from +8 up or from −8 down.
Assay [19] in a line: viability profiling in RPMI8226 myeloma cells – cell-based, resazurin fluorescence, basal, 24 h, PK04 Diversity Set, profiling panel (AID 1180).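 Further: RPMI8826 multiple myeloma cell line at 5000 cells per well; test concentration not given here.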 The following applies: higher = more signal.
Assay [20] addresses E3 ubiquitin-protein ligase XIAP (Homo sapiens) (UniProt P98170). As to the kind of experiment: small molecules binding XIAP protein – biophysical, small-molecule microarray, fluorescence 635 nm, primary screen (AID 1181).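 Further: score merges 667 nm emission and signal to noise over triplicate slides.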 The following applies: higher = more signal.

E3 ubiquitin-protein ligase XIAP (Homo sapiens), sequence (P98170 whole entry, looked up): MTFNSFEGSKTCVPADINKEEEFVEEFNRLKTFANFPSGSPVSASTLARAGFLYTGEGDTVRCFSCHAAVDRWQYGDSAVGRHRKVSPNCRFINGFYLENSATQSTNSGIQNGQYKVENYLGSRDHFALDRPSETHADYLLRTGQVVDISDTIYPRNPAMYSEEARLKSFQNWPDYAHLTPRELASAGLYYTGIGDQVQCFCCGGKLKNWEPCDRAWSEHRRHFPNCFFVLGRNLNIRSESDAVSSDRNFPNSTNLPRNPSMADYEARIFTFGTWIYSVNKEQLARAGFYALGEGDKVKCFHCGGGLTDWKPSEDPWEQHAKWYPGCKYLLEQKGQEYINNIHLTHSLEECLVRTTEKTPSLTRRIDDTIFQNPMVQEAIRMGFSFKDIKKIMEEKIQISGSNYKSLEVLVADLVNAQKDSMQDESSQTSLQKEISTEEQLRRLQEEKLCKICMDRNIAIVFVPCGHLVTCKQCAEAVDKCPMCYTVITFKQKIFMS

Take `CC[C@H]1C2=C3C(CC[C@H]4C(OCc5ccc(F)cc5C(F)(F)F)OC[C@](C)([C@@H]34)N(C(=O)OC(C)(C)C)C2)C(COC)C1COC` (stereo not given in full): the z-score is -0.266 in [1]; -0.851 in [2]; 0.309 in assay [3]; 0.0661 in assay [4]; -0.307 in assay [5]; 1.38 in assay [6]. The z-score in assay [7] was -0.159 (inactive); in assay [8] it was -0.182; in assay [9], -1.53; in assay [10] it was -0.515 (inactive); in assay [11], -0.983; in [12], 0.9 (inactive). The z-score is -1.31 (inactive) in assay [13]; -0.126 (inactive) in assay [15]; 0.628 (inactive) in [16]; -0.543 (inactive) in assay [17]; 0.0886 (inactive) in assay [18]; -0.932 in assay [19]. Moreover, the composite z-score in assay [14] was -0.0058 (inactive); in assay [20], -0.0838.
As for `O=C1C2C=CC(C(O)c3ccccc3)N(Nc3ccccc3F)C2C(=O)N1c1ccccc1` (stereo not given), the z-score in assay [1] was -0.826; in assay [2], -0.717; in [3], 0.925; in [4], -1.06; in [5], 0.379; in assay [6], 0.12. Moreover, the z-score in assay [7] was -0.0776 (inactive); in assay [8], -1.04; in assay [9] it was -1.29; in assay [10], -0.412 (inactive); in [11] it was 0.688; in [12] it was -1.64 (inactive). Besides, the z-score in [13] is -1.07 (inactive); in assay [15], 0.629 (inactive); in assay [16], 0.0428 (inactive); in assay [17], -0.737 (inactive); in assay [18], 0.206 (inactive); in assay [19] it was 0.466. Further, the figures for the composite z-score in assay [14] and in assay [20] were -0.104 (inactive) and 0.258, respectively.
`[N-]=[N+]=NCc1ccccc1C[C@@]1(C(=O)NCc2ccccc2)N=C(c2ccc(OCCCO)cc2)O[C@@H]1c1ccccc1N=[N+]=[N-]`: the z-score in assay [1] was 0.0629; in assay [2], -1.67; in assay [3] it was -0.236; in [4], -2.78; in [5], -3.5; in [6] it was 0.917. The z-score is 0.898 (inactive) in [7]; -1.11 in [8]; -1.24 in assay [9]; -0.0617 (inactive) in assay [10]; 0.279 in [11]; 0.85 (inactive) in assay [12]. Further, the z-score in [13] was -0.806 (inactive); in [15], 1.39 (inactive); in assay [16] it was 1.49 (inactive); in [17] it was 0.423 (inactive); in assay [18], -0.335 (inactive); in assay [19] it was -0.686. The composite z-score in [14] was 0.805 (inactive); in assay [20], -0.11.
For `O=C1NC(=O)C2C1C=CC(C(O)c1ccco1)N2Nc1ccccn1` (stereo not given), the z-score in assay [1] was -0.291; in [2], -0.0855; in assay [3] it was -0.125; in assay [4], -0.0456; in [5] it was -0.529; in [6], -1.33. Further, the z-score in assay [7] was -0.688 (inactive); in [8], 0.127; in assay [9] it was -0.154; in assay [10], -0.974 (inactive); in [11], -1.32; in [12] it was 0.461 (inactive). Further, the z-score in [13] is -1.68 (inactive); in [15] it was 0.956 (inactive); in [16] it was 0.254 (inactive); in assay [17] it was -0.457 (inactive); in assay [18], -0.21 (inactive); in [19], -1.09. For the same compound, the composite z-score in assay [14] is 0.257 (inactive); in assay [20], -0.0342.
